FBW7 activator = human FBW7 E3 ligase activation, primary screen; Q969H0; AlphaScreen FBW7–phospho-cyclin E peptide binding, activator screen; normalized activity (activation), % at 26.1 µM; 0.13% of 650,000 active; in the data active = normalized activity above about 1.9%;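 note: purified mutant Fbw7 with reduced substrate affinity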
TEAD-YAP block = TEAD-YAP interaction inhibition; HEK-TIYL cells, TEAD-Gal4/YAP UAS-luciferase luminescence; 1.4% of 640,000 active; inhibition, % at 9.12 µM; in the data active = inhibition above about 32%;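 note: 0% = median of test compound wells and 100% = reference inhibitor wells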
MITF inh = blocks human microphthalmia-associated transcription factor; O75030; AlphaScreen MITF homodimerization, bead proximity signal; inhibition, % at 2.6 µM; 0.91% of 650,000 active; in the data active = inhibition above about 50%;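 note: 0% = vehicle wells with protein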
GPR151 activ = activators of human GPR151. Q8TDV0. PathHunter beta-arrestin GPR151 cells, luminescence. activation, % at 11.2 µM. 1% of 650,000 active. AID 1508602; in the data active = activation above about 4.9%;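 note: 0% = median of compound wells and 100% = cells with positive control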
Target sequence (Q8TDV0 whole entry, looked up): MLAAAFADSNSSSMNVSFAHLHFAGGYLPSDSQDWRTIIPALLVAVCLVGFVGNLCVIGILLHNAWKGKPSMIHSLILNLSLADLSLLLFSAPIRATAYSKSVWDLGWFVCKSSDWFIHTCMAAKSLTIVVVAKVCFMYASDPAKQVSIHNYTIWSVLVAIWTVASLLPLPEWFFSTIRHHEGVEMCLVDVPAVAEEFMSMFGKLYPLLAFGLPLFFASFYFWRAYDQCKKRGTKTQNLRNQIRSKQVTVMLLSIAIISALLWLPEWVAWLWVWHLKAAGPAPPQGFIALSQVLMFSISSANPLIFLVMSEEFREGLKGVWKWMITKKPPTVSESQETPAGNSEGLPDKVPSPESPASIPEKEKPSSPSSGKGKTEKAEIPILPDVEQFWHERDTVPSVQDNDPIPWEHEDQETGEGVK
* marks the source's active call; other numbers are inactive results. Hits are enriched below; roughly 3.5% of the tested compounds scored in any of these assays.

SMILES	FBW7 activator	TEAD-YAP block	MITF inh	GPR151 activ
Nc1ccc(NC(=O)c2nc[nH]c2C(=O)O)cc1	-2	6	86*	0
FC(F)(F)c1ccc(-c2cnnc(N3CCCCCC3)n2)cc1	0	7	2	0
CCOc1ccc(-n2cc(-c3ccccc3)c3c(Nc4ccc(F)cc4)ncnc32)cc1	0	9	6	0
N#C/C(=C1/Nc2ccccc2S1)c1ccnc(OCc2ccc(CN3CCOCC3)cc2)n1	0	86*	18	3
COc1ccc(OC)c(NC(=O)C2CCCC2)c1	25*	-3	8	0
O=[N+]([O-])c1ccccc1OCCOCCOc1ccccc1[N+](=O)[O-]	0	-4	3	0
O=C(c1ccccc1F)N1CCN(Cc2ccccc2Cl)CC1	0	-9	48	-1
Cc1ccc(-c2cn3nc(C)c(C)nc3n2)cc1	0	46*	-3	-5
COc1ccc(S(=O)(=O)Nc2cc3c(cc2C(C)=O)OCO3)cc1	0	38*	11	1
CC(=O)N1c2ccc(-c3csc(NC(=O)c4ccncc4)n3)cc2CC1C (stereo not given)	0	68*	-9	0
COc1cccc2cc(C(=O)Nc3ccccc3)/c(=N/O)oc12	0	34*	14	-1
Nc1ccc(C(=O)Nc2ccc3nc(NC(=O)C4CCCCC4)sc3c2)cc1	0	40*	12	2
CCC1=Nc2cc(C(=O)NCCCOC)ccc2Sc2ccccc21	0	57*	2	1
Clc1cccc(-c2cnc3ccc(NCCc4ccccn4)nn23)c1	0	48*	-10	1
COCCOC(=O)c1[nH]c2c(c1C)C(=O)C(C(=O)OC)C(C)C2 (stereo not given)	0	-10	-15	-1
Cc1sc(NC(=O)CN(Cc2ccc(F)cc2)C(=O)c2ccccc2)c(C(N)=O)c1C	0	19	-26	-1
CC(=O)N1CCc2c(sc(NC(=O)c3cc(Cl)sc3Cl)c2C#N)C1	1	13	-7	1
O=C(NCCOc1ccccc1)c1cc(NCc2ccc3c(c2)OCO3)nc2ccccc12	0	-6	13	6.1*
Cc1ccc(-n2ncc3c(NC(C)(C)C)ncnc32)cc1	0	49*	-3	2
COc1ccc(CNc2nccn3c(-c4cccc5ccccc45)cnc23)cc1	2.2*	-8	4	1
N#Cc1c(NC(=O)COc2cccc3ccccc23)sc2c1CCCC2	2.0*	-11	15	1
Nc1c(C(=O)NCc2ccccc2)sc(=S)n1-c1ccccc1	0	-5	13	-1
CCc1c(C)nc2sc(C(=O)c3ccc(Br)cc3)c(N)c2c1C	0	1	-13	0
NC(=O)c1ccccc1Nc1cc(NC(=O)Cc2ccc3c(c2)OCO3)ncc1C(F)(F)F	1	100*	18	-1
Cc1ccc(CNC(=O)CSC2=Nc3ccccc3C3=NC(C(C)C)C(=O)N23)cc1 (stereo not given)	0	-7	-8	1
SMILES	FBW7 activator	TEAD-YAP block	MITF inh	GPR151 activ
COc1cccc(NC(=O)CNC(=O)c2nn(-c3ccc(OC)c(OC)c3)c(=O)c3ccccc23)c1	0	34*	-1	-1
Cc1cnc(NC(=O)c2ccccc2F)s1	0	64*	13	-9
CC(=O)Nc1ccc(Nc2nc(-c3ccc(C(N)=O)cc3)nc3c2ncn3C(C)C)cc1	0	28	2	0
COc1ccc(O)c(/C=N/n2c(C)csc2=NC(C)C)c1	0	41*	24	-2
Cc1ccc(/C=N/NC(=O)c2c(C)nc3ccccn23)cc1	0	-4	0	2
Cc1ccc(Nc2nc(-c3ccccn3)cs2)cc1	-1	55*	-5	-4
COc1ccc(NC(=O)CC(C)(C)n2cccc2)cc1	0	4	11	-2
N#C/C(=C\c1ccc(O)c(O)c1)c1nc(-c2ccc3c(c2)OCO3)cs1	0	18	58*	0
Cc1cc(OCCNC2CCCC2)ccc1[N+](=O)[O-]	0	-5	33	-1
NC1=NC(=O)/C(=C/c2cn[nH]c2-c2ccccc2)S1	0	-1	0	0
C=CCn1c(Cl)c(C=O)s/c1=N\S(=O)(=O)c1cccs1	0	60*	6	-2
CCc1cc2c(cc3c(=O)n(CCCC(=O)O)ncn32)s1	0	35*	-6	0
O=C(CSc1nc2[nH]ncc2c(=O)n1-c1ccccc1)Nc1ccc2c(c1)OCCO2	0	50*	7	0
Cc1onc(-c2ccccc2)c1C(=O)Nc1sc2c(c1C#N)CCCC2	0	32*	-20	-1
CCCCC(=O)Nc1ccc(Nc2nc(C)cc(N3CCCC3)n2)cc1	0	65*	-18	0
COc1cc(C(=O)/C=C/Nc2ccc(C)cc2O)cc(OC)c1OC	0	49*	5	-1
CCOCCn1cnc2sc(C(=O)Nc3nc4ccccc4s3)c(C)c2c1=O	0	49*	-6	-2
O=C(CC(O)(C(F)(F)F)C(F)(F)F)Nc1ccccc1Br	1	-8	10	0
COc1cccc(NC(=S)N(CCCN2CCOCC2)Cc2cccs2)c1	0	7	-11	0
O=C(Nc1ccccc1)c1ccc(Cl)c(S(=O)(=O)Nc2ccc(I)cc2)c1	0	36*	4	0
CC(=O)c1cccc(-c2cnn3c(NCCc4ccccn4)ccnc23)c1	0	-37	11	0
CCCc1nc2nc(C)cc(Nc3cccc(F)c3)n2n1	0	-1	-6	-1
Oc1ccc2nc(-c3ccccc3)oc2c1	1	70*	5	-6
CCOc1ccc(N/C=C/C(=O)c2ccccc2)c([N+](=O)[O-])c1	0	60*	17	-6
CCc1ccc2c(c1)/C(=c1/sc3n(c1=O)CN(c1cccc(C(=O)O)c1)CN=3)C(=O)N2	3.9*	-1	3	-1
SMILES	FBW7 activator	TEAD-YAP block	MITF inh	GPR151 activ
COc1ccccc1N1CCN(CC(=O)Nc2ccc(N3CCOCC3)cc2)CC1	0	8	8	2
O=C(Nc1ccc(Cl)c(C(F)(F)F)c1)c1ccc(NC(=O)C2CCCO2)cc1 (stereo not given)	0	34*	13	1
O=C(N/N=C/C1CC=CCC1)c1ccccc1F (stereo not given)	0	-62	-5	0
CCOc1cccc(C2NC(C)(C(=O)O)C3C(=O)N(c4ccccc4OC)C(=O)C23)c1O (stereo not given)	0	-7	-7	1
CC(C)(C)c1ccc(C(=O)NC(CC(=O)O)c2cccc([N+](=O)[O-])c2)cc1 (stereo not given)	0	10	2	0
Cc1ccc(OCC(=O)Nc2ccc(F)c([N+](=O)[O-])c2)cc1C	0	13	-8	0
CC(C)OCc1cc(CN2CCN(C)CC2)c(O)c2ncccc12	-1	5	94*	-1
Cc1cc(Nc2ccccc2)nc(Nc2ccc(N3CCOCC3)cc2)n1	0	35*	13	4
CCn1c(C)nc2cc(-c3nnc4n3-c3ccccc3SC4)ccc21	0	6	14	-1
O=C(CN1CCN(S(=O)(=O)c2ccccc2)CC1)c1ccco1	0	6	11	-1

High-throughput results as filed in PubChem BioAssay.
